Reference: PubChem BioAssay (EPA / NIEHS)
Results filed as inconclusive are left out. The source made the active and inactive calls. The calls were made as follows, unless noted: active = hit-call score of the fitted dose curve at least 0.9, where 1 is the maximum; inactive = score below 0.9.

How the values were obtained:
[1] = biological target: Nucleoli Translocation, AR (gene 367) (UniProt P10275); assay: UPITT_HCI_U2OS_AR_TIF2_Nucleoli_Antagonist: University of Pittsburgh U2OS Androgen Receptor-Transcriptional Intermediary Factor 2 (AR-TIF2) Antagonism High Content Imaging Assay for Nucleoli Translocation (AID 2283997; active = hit-call score of the fitted dose curve at least 0.9, where 1 is the maximum)
Summary of the method: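 Antagonism is read as loss of nucleolar AR-RFP signal relative to DHT, imaged in U2OS cells also carrying GFP-TIF2. Compounds screened at 20 uM final, 0.2% DMSO; primary actives retested in triplicate.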

[2] = biological target: Ratio of Nucleoli Translocation and Cytoplasm, AR (gene 367) (UniProt P10275); assay: UPITT_HCI_U2OS_AR_TIF2_Nucleoli_Cytoplasm_Ratio_Agonist: University of Pittsburgh U2OS Androgen Receptor-Transcriptional Intermediary Factor 2 (AR-TIF2) Agonism High Content Imaging Assay for Ratio of Nucleoli Translocation and Cytoplasm (AID 2284000; active = hit-call score of the fitted dose curve at least 0.9, where 1 is the maximum;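 also: hits raise the red nucleolar to cytoplasm ratio above vehicle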)
Summary of the method: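 Compounds tested at 20 uM final in primary screen (0.2% DMSO) and 0.195-50 uM final in dose-response (0.5% DMSO). Imaging of human U2OS cells bearing RFP-AR and GFP-TIF2; endpoint is nucleoli/cytoplasm red signal ratio, positive direction relative to DMSO.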

[3] = CCTE_Shafer_MEA_acute_spike_number: CCTE's Neural Acute Assay for Total Number of Spikes, Shafer Lab (AID 2284008);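 as to AC50: curve fitted for decrease in spike count so AC50 reflects inhibitors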
Summary of the method: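 Primary rat cortical neurons on 16-electrode MEA wells; on DIV 13 or 15, 40-min baseline then 40-min recording with compound (0.03-40 uM) at 37 C. Spikes detected at 8x rms noise; percent change versus baseline, DMSO as negative control.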

[4] = CCTE_Shafer_MEA_acute_firing_rate_mean: CCTE's Neural Acute Assay for Mean Firing Rate, Shafer Lab (AID 2284009);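 also: analyzed for loss of signal so actives lower firing rate relative to DMSO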
Summary of the method: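 Primary rat cortical neurons on 16-electrode MEA wells were exposed on DIV 13 or 15 to compound (0.03-40 uM). Spike counts per recording time, averaged over electrodes, were compared between 40-min baseline and 40-min post-exposure recordings as percent change.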

[5] = CCTE_Harrill_HTTr_Viability_MCF7: CCTE's 6-hour Cell Viability Assessment for the High-Throughput Transcriptomics (HTTr) Platform, in MCF-7 cells cultured in DMEM + 10% fetal bovine serum, Harrill Lab (AID 2284010)
Summary of the method: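 Eight-point concentration series, six-hour exposure. Propidium iodide exclusion imaged to assess membrane integrity as a cytotoxicity readout; bidirectional fitting was done with DMSO as negative control and activity baseline.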

[6] = CCTE_Harrill_HTTr_Apoptosis_MCF7: CCTE's 6-hour Apoptosis Assessment for the High-Throughput Transcriptomics (HTTr) Platform, in MCF-7 cells cultured in DMEM + 10% fetal bovine serum, Harrill Lab (AID 2284011)
Summary of the method: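 MCF-7 cells in DMEM + 10% fetal bovine serum were exposed to chemicals for 6 hours over an eight-point dilution series. Caspase-3/7 activation was imaged by high content imaging with CellEvent Caspase 3/7 Green; bidirectional fitting used DMSO as baseline.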

[7] = CCTE_Harrill_HTTr_CellCount_MCF7: CCTE's Cell Proliferation Assessment for the High-Throughput Transcriptomics (HTTr) Platform, Harrill Lab (AID 2284012; active = hit-call score of the fitted dose curve at least 0.9, where 1 is the maximum;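 also: count of Hoechst-stained nuclei per well by high-content imaging in MCF-7 cells; cells exposed to compound for six hours; intended direction is loss of nuclei count meaning fewer cells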)
Summary of the method: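 For this full-screen endpoint, MCF-7 cultures received eight compound dilutions for six hours. Well nuclei counts from Hoechst imaging were analyzed relative to DMSO.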

[8] = CCTE_Shafer_MEA_acute_burst_duration_mean: CCTE's Neural Acute Assay for Mean Burst Duration, Shafer Lab (AID 2284014);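 also: hits are decreases in mean burst duration relative to DMSO controls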
Summary of the method: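 Mean burst duration was compared between a 40 min baseline and a 40 min recording in the presence of compound (0.03-40 uM, 37 C), giving percent change per well. Cultures were rat cortical neurons at DIV 13 or 15; wells needed ≥10 active electrodes.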

[9] = CCTE_Shafer_MEA_acute_per_burst_spike_number_mean: CCTE's Neural Acute Assay for Average Number of Spikes Per Burst, Shafer Lab (AID 2284015);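 also: hits are decreases in mean spikes per burst versus baseline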
Summary of the method: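 Primary rat cortical neurons on 48-well MEA plates, treated on DIV 13 or 15 at 0.03-40 uM. Spontaneous activity recorded 40 min before and 40 min after compound at 37 C; percent change in mean spikes per single-electrode burst per well, fitted in the loss direction versus DMSO.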

[10] = CCTE_Shafer_MEA_acute_interburst_interval_mean: CCTE's Neural Acute Assay for Mean Interburst Interval, Shafer Lab (AID 2284016);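 also: percent change of mean interburst interval versus each well's own pre-dose baseline; curves fitted for decrease in interburst interval relative to DMSO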
Summary of the method: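 Primary rat cortical neurons on 16-electrode MEA wells were recorded 40 min at baseline on DIV 13 or 15, then 40 min after compound (0.03-40 uM), at 37 C. Value is percent change in mean interburst interval per well, DMSO as negative control.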

[11] = CCTE_Shafer_MEA_acute_burst_percentage_mean: CCTE's Neural Acute Assay for Percentage of Spikes in a Burst, Shafer Lab (AID 2284017)
Summary of the method: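 Primary rat cortical neurons on 16-electrode MEA wells; 40 min baseline recorded at DIV 13 or 15, then 40 min after compound (0.03-40 uM) at 37 C. Well-mean fraction of spikes in single-electrode bursts; percent change from baseline, DMSO as negative control.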

[12] = CCTE_Shafer_MEA_acute_burst_percentage_std: CCTE's Neural Acute Assay for Standard Deviation of Burst Percentage, Shafer Lab (AID 2284018);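 also: fitted in the negative direction so actives lower burst percentage SD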
Summary of the method: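 Value is percent change from baseline in the across-electrode SD of spikes-in-bursts percentage, wells with >/= 10 active electrodes. Acute 40-min exposure to 0.03-40 uM on DIV 13 or 15 rat cortical cultures, recorded at 37 C after 40-min baseline.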

[13] = CCTE_Shafer_MEA_acute_per_network_burst_spike_number_mean: CCTE's Neural Acute Assay for Average Number of Spikes in a Network Burst, Shafer Lab (AID 2284019);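 as to AC50: curve fitted for loss of signal so actives reduce spikes per network burst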
Summary of the method: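 Percent change from baseline in mean spikes per network burst, spikes detected at 8x rms noise. Each compound at 0.03-40 uM in at least three wells of rat cortical cultures, recorded 40 min before and 40 min during exposure.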

[14] = CCTE_Shafer_MEA_acute_per_network_burst_spike_number_std: CCTE's Neural Acute Assay for Standard Deviation of Number of Spikes in a Network Burst, Shafer Lab (AID 2284020);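 also: fitted for decrease in spike-number SD versus DMSO so actives lower it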
Summary of the method: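 Endpoint: percent change from 40 min baseline in standard deviation of spikes per network burst, after 40 min compound exposure (0.03-40 uM, 37 C). Cortical rat neurons on MEA at DIV 13 or 15; spikes detected at 8x rms noise, 300-5000 Hz band-pass.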

[15] = CCTE_Shafer_MEA_acute_per_network_burst_electrodes_number_mean: CCTE's Neural Acute Assay for Mean Number of Electrodes in a Network Burst, Shafer Lab (AID 2284021);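 also: curves fitted for decreases only so hits reduce electrodes per burst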
Summary of the method: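 Rat primary cortical neurons on 16-electrode MEA wells were recorded 40 min at baseline on DIV 13 or 15, then 40 min after compound (0.03-40 uM), at 37 C. Value is percent change per well, fitted in loss direction versus DMSO.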

[16] = CCTE_Shafer_MEA_acute_network_burst_percentage: CCTE's Neural Acute Assay for Percentage of Network Bursts, Shafer Lab (AID 2284022);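 also: curves fitted for loss so actives lower network burst percentage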
Summary of the method: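 Primary rat cortical neurons on 16-electrode MEA wells, treated on DIV 13 or 15 with compound (0.03-40 uM); 40-min baseline and 40-min post-exposure recordings at 37 C. Value is percent change in spikes within network bursts versus baseline, DMSO negative control.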

[17] = CCTE_Shafer_MEA_acute_cross_correlation_HWHM: CCTE's Neural Acute Assay for Cross Correlation at Half Width at Half Maximum, Shafer Lab (AID 2284026);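 also: spontaneous network firing of rat primary cortical neurons on multiwell microelectrode arrays; percent change per well from pre-dose baseline in spike cross-correlogram half width; hits are a decrease in cross-correlogram half width relative to DMSO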
Summary of the method: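 Primary rat cortical neurons on 16-electrode MEA wells; 40-min baseline on DIV 13 or 15, then 40-min recording with compound (0.03-40 uM) at 37 C. HWHM of spike cross-correlogram expressed as percent change from baseline per well, DMSO reference.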

[18] = CCTE_Shafer_MEA_acute_synchrony_index: CCTE's Neural Acute Assay for Synchrony, Shafer Lab (AID 2284027);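 also: network synchrony index of spontaneous spiking in primary rat cortical neurons on MEAs; fitted for loss of signal so actives lower synchrony relative to DMSO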
Summary of the method: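 Acute exposure of rat primary cortical neurons (DIV 13 or 15) at 0.03-40 uM. Synchrony index, 40 min before vs after, as % change relative to DMSO control.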

[19] = biological target: Nucleoli Translocation, AR (gene 367) (UniProt P10275); assay: UPITT_HCI_U2OS_AR_TIF2_Nucleoli_Agonist: University of Pittsburgh U2OS Androgen Receptor-Transcriptional Intermediary Factor 2 (AR-TIF2) Agonism High Content Imaging Assay for Nucleoli Translocation (AID 2283998; active = hit-call score of the fitted dose curve at least 0.9, where 1 is the maximum)
Summary of the method: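 Cells express human AR fused to red fluorescent protein and TIF2 fused to GFP. Red fluorescence in the nucleolar region was quantified by high-content imaging and fitted as gain-of-signal against a DMSO baseline. Compounds were tested at 0.195 to 50 uM final (0.5% DMSO).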

[20] = biological target: Ratio of Nucleoli Translocation and Cytoplasm, AR (gene 367) (UniProt P10275); assay: UPITT_HCI_U2OS_AR_TIF2_Nucleoli_Cytoplasm_Ratio_Antagonist: University of Pittsburgh U2OS Androgen Receptor-Transcriptional Intermediary Factor 2 (AR-TIF2) Antagonism High Content Imaging Assay for Ratio of Nucleoli Translocation and Cytoplasm (AID 2283999; active = hit-call score of the fitted dose curve at least 0.9, where 1 is the maximum;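 also: antagonists lower the DHT-driven ratio of nucleolar to cytoplasmic red signal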)
Summary of the method: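 This antagonist-mode endpoint tracks AR-RFP localisation, the nucleolus-to-cytoplasm intensity ratio, in TIF2-GFP-coexpressing U2OS cells. DMSO stays at or below 0.5%; testing spans 20 uM single-dose and 0.195–50 uM series, with DHT setting the activity baseline.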

Measured: AC50

Sequence of Ratio of Nucleoli Translocation and Cytoplasm, AR (gene 367) (P10275 whole entry, looked up): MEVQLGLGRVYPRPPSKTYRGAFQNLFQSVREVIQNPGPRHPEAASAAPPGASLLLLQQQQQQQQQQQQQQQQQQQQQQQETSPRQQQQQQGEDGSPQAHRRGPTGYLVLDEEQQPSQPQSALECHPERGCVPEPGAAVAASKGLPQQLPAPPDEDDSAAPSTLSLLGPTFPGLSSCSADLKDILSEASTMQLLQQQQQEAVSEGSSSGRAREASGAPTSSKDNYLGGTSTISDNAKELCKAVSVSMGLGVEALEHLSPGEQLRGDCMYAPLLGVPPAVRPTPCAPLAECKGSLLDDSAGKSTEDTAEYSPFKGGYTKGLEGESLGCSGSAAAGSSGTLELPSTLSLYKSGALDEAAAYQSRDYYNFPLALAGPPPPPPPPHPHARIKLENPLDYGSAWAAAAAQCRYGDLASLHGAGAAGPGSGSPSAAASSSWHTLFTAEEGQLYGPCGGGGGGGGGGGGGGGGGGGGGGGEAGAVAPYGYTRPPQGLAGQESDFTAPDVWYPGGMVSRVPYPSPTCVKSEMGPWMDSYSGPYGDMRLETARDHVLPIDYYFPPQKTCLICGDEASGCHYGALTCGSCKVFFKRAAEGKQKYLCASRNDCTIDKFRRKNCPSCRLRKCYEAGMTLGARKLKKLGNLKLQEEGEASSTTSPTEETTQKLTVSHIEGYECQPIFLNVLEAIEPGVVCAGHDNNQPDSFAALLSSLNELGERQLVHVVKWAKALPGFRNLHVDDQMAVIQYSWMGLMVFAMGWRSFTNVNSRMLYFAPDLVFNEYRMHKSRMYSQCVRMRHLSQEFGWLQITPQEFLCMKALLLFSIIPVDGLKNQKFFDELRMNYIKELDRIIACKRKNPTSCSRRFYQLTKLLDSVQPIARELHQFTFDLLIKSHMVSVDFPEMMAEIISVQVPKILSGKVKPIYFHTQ
Sequence of Nucleoli Translocation, AR (gene 367) (P10275 whole entry, looked up, the tested form may be a part): as the sequence (P10275 whole entry, looked up) above

CCCCC[Si](OCC)(OCC)OCC
inactive: [1] | [2]

CCN(CC)c1ccc(C(=C2C=CC(=[N+](CC)CC)C=C2)c2ccc(S(=O)(=O)O)cc2S(=O)(=O)[O-])cc1
inactive: [1] | [2]

CN(C)C(=N)N=C(N)N
not listed: [1] | [2] | [19] | [20]
inactive: all other assays above

CCCOCC(C)O (configuration not stated)
inactive: [1] | [19] | [20] | [2] | [5] | [6]

CC(CN1c2ccccc2Sc2ccccc21)N(C)C (configuration not stated)
inactive: [5]

Cc1cc(C2(c3cc(C)c(O)cc3C)OS(=O)(=O)c3ccccc32)c(C)cc1O
active: [13] 25900 nM
not listed: [1] | [2] | [6] | [19] | [20]
inactive: all other assays above

O=C[C@@H](O)[C@H](O)[C@H](O)CO
inactive: [1] | [19] | [20] | [2]

C=CCOC(=O)CCC1CCCCC1
not listed: [1] | [2] | [6] | [19] | [20]
inactive: all other assays above

C[C@H]1C[C@@H]2[C@H]([C@@H](O)C[C@@]3(C)[C@H]2CC[C@]3(O)C(=O)CO)[C@@]2(C)C=CC(=O)C=C12
active: [3] 3 nM | [4] 3 nM
not listed: [1] | [2] | [6] | [19] | [20]
inactive: all other assays above

CCC(=O)OCc1ccccc1
not listed: [1] | [2] | [19] | [20]
inactive: all other assays above

O=c1cc(-c2ccccc2)oc2cc(O)cc(O)c12
inactive: [1] | [20] | [2] | [5] | [6]

NCCCN1CCOCC1
inactive: [1] | [19] | [2]

CC1CCC2CC1C2(C)C (configuration not stated)
inactive: [5] | [6] | [7]

CNC[C@H](O)c1cccc(O)c1
inactive: [5] | [6]

CC(=O)OCC=Cc1ccccc1
inactive: [5]

Cc1ccc(C=O)s1
inactive: [5] | [6] | [7]

Cc1c(N(C)C)c(=O)n(-c2ccccc2)n1C
inactive: [5] | [6] | [7]

CC1(C)[C@@H]2CC[C@@]1(C)[C@H](O)C2
inactive: [5]

CN(CCOc1ccc(CC2SC(=O)NC2=O)cc1)c1ccccn1 (configuration not stated)
inactive: [5] | [6] | [7]

C=CCOc1nc(OCC=C)nc(OCC=C)n1
inactive: [5] | [6] | [7]

CC(C)(Oc1ccc(CCNC(=O)c2ccc(Cl)cc2)cc1)C(=O)O
inactive: [5] | [6] | [7]

CN(C)CCOCCN(C)C
inactive: [5] | [6] | [7]

O=P(c1ccccc1)(c1ccccc1)c1ccccc1
inactive: [5] | [6] | [7]

O=C(O)CCCCCCCC(=O)O
inactive: [5] | [6]

CC1=CCC(O)(C(C)C)CC1 (configuration not stated)
inactive: [5] | [6] | [7]

CN1[C@@H]2CC(OC(=O)[C@H](CO)c3ccccc3)C[C@H]1[C@@H]1O[C@@H]12 (some centres not stated)
inactive: [5] | [6] | [7]

O=C[C@H](O)[C@H](O)[C@H](O)CO
inactive: [5]

NC(N)=NC(=O)c1nc(Cl)c(N)nc1N
inactive: [5]

C[C@]12CC[C@H]3[C@@H](CCC4=CC(=O)CC[C@@]43C)[C@@H]1CC[C@@H]2C(=O)CO
inactive: [5] | [6]

NC(=O)NC1NC(=O)NC1=O (configuration not stated)
inactive: [5] | [6] | [7]

Nc1ccc(S(N)(=O)=O)cc1
inactive: [5] | [6] | [7]

OCCN1CCNCC1
inactive: [5]

CCCCO
inactive: [5] | [6]

O=C(O)c1ccc([N+](=O)[O-])cc1
inactive: [5] | [6]

S=C(S)NCCNC(=S)S
inactive: [5] | [6]

CCCCN
inactive: [5] | [6]

COC(=O)C1=C(C)NC(C)=C(C(=O)OCCN(C)Cc2ccccc2)C1c1cccc([N+](=O)[O-])c1 (configuration not stated)
inactive: [5] | [6]

Clc1ccc2c(c1)C(N1CCNCC1)=Nc1ccccc1O2
inactive: [5] | [6] | [7]

O=C(Nc1ccccc1)c1cc([N+](=O)[O-])ccc1Cl
inactive: [5] | [6]

CC1CCC(C(C)(C)O)CC1 (configuration not stated)
inactive: [5] | [6]

Cc1cccc(C)c1C
inactive: [5] | [6]

COc1ccc(O)cc1
inactive: [5] | [6] | [7]

CC1(C)CCC(C)(C)c2cc(C(=O)Nc3ccc(C(=O)O)cc3)ccc21
inactive: [5] | [6] | [7]

CN1Cc2c(N)cccc2C(c2ccccc2)C1 (configuration not stated)
inactive: [5] | [6]

Cc1ccc(C=O)cc1
inactive: [5] | [6] | [7]

COC(C)CCO (configuration not stated)
inactive: [5] | [6]

Cc1ccc(C(C)C)cc1O
inactive: [5] | [6] | [7]

CC(C)=CCO
inactive: [5]

CC(=O)O[C@]1(C(C)=O)CC[C@H]2[C@@H]3C[C@H](C)C4=CC(=O)CC[C@]4(C)[C@H]3CC[C@@]21C
inactive: [5]

C=O
inactive: [5] | [6] | [7]
